# Unmarked numbers belong to inactive results. Results filed as inconclusive are left out. Entries that show only a call come without a potency. The source made the active and inactive calls. Unless noted, the call rests on the fitted dose curve; in most records, active means well fitted curve in the direction sought with a large enough effect in the repeat runs; inconclusive means weak or mixed curves; inactive means no such curve, though single readings can be large; an effect the other way counts as inactive or inconclusive.
# Key:
# [1] = qHTS assay to identify small molecule agonists of the AP-1 signaling pathway - cell viability counter screen (AID 1159525; calls by dose curve; further: nearly all actives have a fitted effect of over 55% in size; further: potency means the concentration at half of the fitted maximal effect)
# How it was run: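 Each titration point was normalised to DMSO and tetra n-octyl ammonium bromide controls. The read was Cell Titer Glo luminescence after 30 min at RT, following 5 h compound exposure of ME-180 AP-1-bla cells at 37 °C.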
# [2] = biological target: Nuclear receptor subfamily 1 group I member 3 (Homo sapiens) (UniProt Q14994); test: qHTS assay to identify small molecule antagonists of the constitutive androstane receptor (CAR) signaling pathway (AID 1224838);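 further: HepG2 cells stably expressing hCAR with CYP2B6 luciferase reporter stimulated by CITCO; nearly all actives have a fitted effect of over 40% in size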
# Sequence of Nuclear receptor subfamily 1 group I member 3 (Homo sapiens) (Q14994 whole entry, looked up): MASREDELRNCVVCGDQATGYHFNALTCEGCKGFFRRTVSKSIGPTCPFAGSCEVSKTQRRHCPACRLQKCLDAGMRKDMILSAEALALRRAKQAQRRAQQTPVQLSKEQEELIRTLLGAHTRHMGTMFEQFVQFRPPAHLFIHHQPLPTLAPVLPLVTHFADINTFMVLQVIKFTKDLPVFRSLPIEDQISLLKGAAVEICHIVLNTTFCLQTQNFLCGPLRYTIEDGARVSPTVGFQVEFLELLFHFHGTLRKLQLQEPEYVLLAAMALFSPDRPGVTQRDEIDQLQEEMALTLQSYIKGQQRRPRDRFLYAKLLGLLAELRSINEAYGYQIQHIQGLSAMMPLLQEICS
# How it was run: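 Antagonist mode used CITCO at a final 50 nM to activate CAR in human hepatoma HepG2 cells carrying stable hCAR and a 2.2 kb CYP2B6 promoter-luciferase construct. Compounds were tested at 15 concentrations over 24 h, with luminescence as the end point.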
# [3] = qHTS assay to identify small molecule agonists of the estrogen related receptor signaling pathway with the pleiotropic PPARgamma coactivator (PGC) from Tox21 10K library (AID 1224842); further: nearly all actives have a fitted effect of over 15% in size
# How it was run: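 PGC/ERR reporter cells (NTP line) were seeded 2,000 per well, rested 6 h at 37 C/5% CO2, then pin-dosed with compounds in DMSO for 18 h at 37 C; luciferase read by One-Glo luminescence after 30 min at room temperature.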
# [4] = A CellTox Green Cytotoxicity Assay to monitor cytotoxicity in HEK293 cells - 0 hour (AID 1224869); further: nearly all actives have a fitted effect of over 50% in size
# How it was run: (§1)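 Cells (HEK293, 600/well) and dye reagent are dispensed together. After 5 h at 37 C, 23 nL compound is pinned in. Plates stay at 37 C for 40 h with fluorescence read at 0h, 8h, 16h, 24h, 32h and 40h.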
# [5] = qHTS RealTime-Glo MT Cell Viability Assay in HepG2 cells - 40 hour (AID 1224870); further: nearly all actives have a fitted effect of over 50% in size; further: potency means the concentration at half of the fitted maximal effect
# How it was run: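 HepG2 cells mixed with RealTime-Glo MT reagents (NanoLuc plus cell-permeant prosubstrate) were seeded at 600 cells/well, incubated 5 h at 37 C/5% CO2, then pinned with compounds in DMSO; nonlytic luminescence tracked viability during 40 h treatment.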
# [6] = A CellTox Green Cytotoxicity Assay to monitor cytotoxicity in HEK293 cells - 40 hour (AID 1224871); further: nearly all actives have a fitted effect of over 45% in size; further: potency means the concentration at half of the fitted maximal effect
# How it was run: as §1
# [7] = qHTS RealTime-Glo MT Cell Viability Assay in HEK293 cells - 40 hour (AID 1224874); details: RealTime-Glo luminescence; max response: stronger effect = lower value; further: nearly all actives have a fitted effect of over 50% in size; further: potency means the concentration at half of the fitted maximal effect
# How it was run: (§2)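 Real-time viability in HEK293: signal arises when living cells convert a prosubstrate for NanoLuc in the medium, so luminescence tracks viable cell number. Compound (23 nL, DMSO) added 5 h post-seeding; kinetic reads at 0–40 h, 37 C.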
# [8] = A CellTox Green Cytotoxicity Assay to monitor cytotoxicity in HepG2 cells - 16 hour (AID 1224876); further: nearly all actives have a fitted effect of over 45% in size; further: potency means the concentration at half of the fitted maximal effect
# How it was run: (§3)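 Cells and non-lytic dye reagent are dispensed together (600 HepG2 cells/well) and incubated 5 h before DMSO compound transfer. Kinetic fluorescence is then recorded in the same wells during 40 h at 37 C.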
# [9] = qHTS RealTime-Glo MT Cell Viability Assay in HepG2 cells - 32 hour (AID 1224877); further: nearly all actives have a fitted effect of over 55% in size; further: potency means the concentration at half of the fitted maximal effect
# How it was run: (§4)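 Luminescence read-out: viable HepG2 cells reduce a prosubstrate to a NanoLuc substrate, giving a signal proportional to live cell number. Reads taken at 0, 8, 16, 24, 32 and 40 h of compound exposure at 37 C.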
# [10] = qHTS RealTime-Glo MT Cell Viability Assay in HEK293 cells - 0 hour (AID 1224880); further: top concentration of the series differs between compounds; nearly all actives have a fitted effect of over 45% in size
# How it was run: as §2
# [11] = A CellTox Green Cytotoxicity Assay to monitor cytotoxicity in HEK293 cells - 16 hour (AID 1224888); further: nearly all actives have a fitted effect of over 35% in size; further: potency means the concentration at half of the fitted maximal effect
# How it was run: as §1
# [12] = qHTS RealTime-Glo MT Cell Viability Assay in HepG2 cells - 0 hour (AID 1224889); further: nearly all actives have a fitted effect of over 50% in size; further: potency means the concentration at half of the fitted maximal effect
# How it was run: as §4
# [13] = qHTS assay to identify small molecule HDAC inhibitors - cell viability counter screen (AID 1259365)
# How it was run: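 CellTiter-Glo luminescence (30 min, room temperature) reported viability after a 2 h compound exposure at 37 C. Cells: wild-type HCT-116, 1,500 per well, seeded the night before.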
# [14] = qHTS assay to identify small molecule antagonists of the sonic hedgehog signaling (Shh) pathway (AID 1259369; calls by dose curve; further: potency means the concentration at half of the fitted maximal effect; nearly all actives have a fitted effect of over 45% in size)
# How it was run: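 Cells are plated and held 4hr at 37 C, compounds (DMSO) are pinned in, conditioned medium is added to stimulate the pathway, and after 24hr luciferase reagent is added for 30min before luminescence is read.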
# [15] = qHTS assay to identify small molecule agonists or antagonists of the thyroid stimulating hormone receptor (TSHR) signaling pathway - wild type cell line counter screen (AID 1259384; calls by dose curve)
# How it was run: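 Wild-type HEK293 cells were plated 18 h at 37 C/5% CO2, pin-dosed with compound plus Ro20-1724 medium, held 30 min at room temperature, then given cAMP-d2 and anti-cAMP-cryptate; fluorescence was read after 1 h. Fifteen concentrations, triplicate.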
# [16] = qHTS assay to identify small molecule agonists of the TGF-beta/Smad signaling pathway (AID 1346859; active means well fitted activation curve with a large enough effect in the signal ratio in the repeat runs, not every such curve was filed as active; the % refers to the signal ratio; further: series mostly up to about 77 µM)
# How it was run: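 Fluorescence (ex 405 nm; em 460 and 530 nm) was read 2 h after LiveBLAzer FRET substrate at RT. The preceding compound treatment of overnight-plated SBE-bla HEK293T cells lasted 5 h at 37 C.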
# [17] = biological target: Cytochrome P450 1A2 (Homo sapiens) (UniProt P05177); test: Cytochrome P450 Family 1 Subfamily A Member 2 (CYP1A2) small molecule antagonists: luciferase reporter qHTS assay (AID 1671199); further: nearly all actives have a fitted effect of over 50% in size; further: potency means the concentration at half of the fitted maximal effect
# Sequence of Cytochrome P450 1A2 (Homo sapiens) (P05177 whole entry, looked up): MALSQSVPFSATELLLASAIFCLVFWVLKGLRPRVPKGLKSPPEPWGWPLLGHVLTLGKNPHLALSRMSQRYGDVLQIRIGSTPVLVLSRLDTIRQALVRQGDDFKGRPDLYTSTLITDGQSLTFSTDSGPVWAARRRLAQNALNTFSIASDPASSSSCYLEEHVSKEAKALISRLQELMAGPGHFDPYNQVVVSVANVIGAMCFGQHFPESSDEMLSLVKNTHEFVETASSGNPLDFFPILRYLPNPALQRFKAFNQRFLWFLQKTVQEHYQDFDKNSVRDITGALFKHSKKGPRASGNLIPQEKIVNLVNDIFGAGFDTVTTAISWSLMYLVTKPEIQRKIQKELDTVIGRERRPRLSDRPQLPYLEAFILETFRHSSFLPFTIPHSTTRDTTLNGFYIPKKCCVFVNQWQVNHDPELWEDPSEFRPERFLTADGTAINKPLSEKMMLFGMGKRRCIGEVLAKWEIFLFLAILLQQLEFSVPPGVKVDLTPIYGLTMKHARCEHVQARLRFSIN
# How it was run: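 Compounds were incubated with CYP1A2 and a luminogenic proluciferin substrate for 10 min at room temperature before the reaction was started with NADPH regeneration solution. After 1 h, detection reagent was added and light output, proportional to CYP activity, was recorded.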
# [18] = biological target: Voltage-gated inwardly rectifying potassium channel KCNH2 (Homo sapiens) (UniProt Q12809); test: Human Ether-a-go-go-Related Gene (hERG) channel small molecule antagonists: fluorescence cell-based qHTS assay (AID 1671200); further: nearly all actives have a fitted effect of over 50% in size; further: potency means the concentration at half of the fitted maximal effect
# Sequence of Voltage-gated inwardly rectifying potassium channel KCNH2 (Homo sapiens) (Q12809 whole entry, looked up): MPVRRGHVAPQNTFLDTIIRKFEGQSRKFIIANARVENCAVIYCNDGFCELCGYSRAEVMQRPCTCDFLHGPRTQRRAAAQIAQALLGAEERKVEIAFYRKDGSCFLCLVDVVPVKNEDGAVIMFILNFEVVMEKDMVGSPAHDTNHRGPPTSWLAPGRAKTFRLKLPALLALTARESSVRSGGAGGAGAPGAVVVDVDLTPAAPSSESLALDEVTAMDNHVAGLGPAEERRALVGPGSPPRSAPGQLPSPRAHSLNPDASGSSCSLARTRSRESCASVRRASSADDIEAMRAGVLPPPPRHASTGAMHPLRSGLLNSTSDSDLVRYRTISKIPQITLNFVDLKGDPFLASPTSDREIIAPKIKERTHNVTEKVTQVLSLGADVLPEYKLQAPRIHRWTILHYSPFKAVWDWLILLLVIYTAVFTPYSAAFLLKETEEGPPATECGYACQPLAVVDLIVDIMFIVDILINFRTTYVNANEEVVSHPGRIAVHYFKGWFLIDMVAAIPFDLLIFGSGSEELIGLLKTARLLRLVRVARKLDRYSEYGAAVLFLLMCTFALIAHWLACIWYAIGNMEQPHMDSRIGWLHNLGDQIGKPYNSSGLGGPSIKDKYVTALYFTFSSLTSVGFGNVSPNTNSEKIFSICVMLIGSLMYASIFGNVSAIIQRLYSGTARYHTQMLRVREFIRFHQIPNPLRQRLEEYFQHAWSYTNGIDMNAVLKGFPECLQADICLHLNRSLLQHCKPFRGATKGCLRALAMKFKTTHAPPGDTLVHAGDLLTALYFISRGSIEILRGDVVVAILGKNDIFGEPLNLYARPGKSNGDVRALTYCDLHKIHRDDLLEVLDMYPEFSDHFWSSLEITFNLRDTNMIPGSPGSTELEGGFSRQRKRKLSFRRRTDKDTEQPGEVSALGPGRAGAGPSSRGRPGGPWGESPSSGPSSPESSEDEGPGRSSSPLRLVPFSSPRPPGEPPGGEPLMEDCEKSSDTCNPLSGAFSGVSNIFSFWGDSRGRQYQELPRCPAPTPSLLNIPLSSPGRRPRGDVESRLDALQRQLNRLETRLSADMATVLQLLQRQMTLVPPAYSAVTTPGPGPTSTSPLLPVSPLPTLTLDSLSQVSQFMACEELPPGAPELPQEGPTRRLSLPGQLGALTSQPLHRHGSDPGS
# How it was run: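 Thallium flux as potassium surrogate: FluxOR II dye loaded 1 h at room temperature into hERG-expressing U2OS cells, then stimulus buffer added after 10 min. Kinetic 480 nm excitation/540 nm emission read, 2 min.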
# [19] = A CellTox Green Cytotoxicity Assay to monitor cytotoxicity in HepG2 cells - 8 hour (AID 1224890); further: nearly all actives have a fitted effect of over 45% in size; further: potency means the concentration at half of the fitted maximal effect
# How it was run: as §3
# [20] = qHTS assay to identify small molecule antagonists of the estrogen receptor alpha (ER-alpha) signaling pathway using the BG1 cell line in the presence of 0.1 nM 17-beta-estradiol - cell viability counter screen (AID 1259241); further: nearly all actives have a fitted effect of over 40% in size
# How it was run: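 Cytotoxicity counter-screen: live-cell protease activity measured by fluorescence (30 min reagent step) in the same wells. Cells were VM7Luc4E2 with endogenous ER-alpha and ERE-driven luciferase, treated 22 hr at 37C alongside 0.1 nM 17beta-estradiol final.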
smiles,measurement,setting,value
COc1cc(OC)c(OC)cc1C=O,Potency,[1],inactive
same,Potency,[2],inactive
same,Potency,[3],inactive
same,Potency,[4],inactive
same,Potency,[5],inactive
same,Potency,[6],inactive
same,max response,[7],-0.404%
same,Potency,[8],inactive
same,Potency,[9],inactive
same,outcome,[10],inactive
same,Potency,[11],inactive
same,Potency,[12],inactive
same,outcome,[13],inactive
same,Potency,[14],13.3 µM (active)
same,outcome,[15],inactive
same,outcome,[16],inactive
same,Potency,[17],11 µM (active)
same,Potency,[18],inactive
O=C1C(I)=CC(=C(c2cc(I)c(O)c(I)c2)c2ccccc2C(=O)O)C=C1I,Potency,[2],inactive
same,Potency,[4],inactive
same,Potency,[5],inactive
same,Potency,[6],inactive
same,max response,[7],-8.4%
same,Potency,[8],inactive
same,Potency,[9],inactive
same,outcome,[10],inactive
same,Potency,[11],inactive
same,Potency,[12],inactive
same,Potency,[19],inactive
same,Potency,[20],inactive
same,outcome,[13],inactive
same,outcome,[15],inactive
same,outcome,[16],inactive
same,Potency,[17],inactive
same,Potency,[18],inactive
CNC(=O)Oc1cc(C)c(SC)c(C)c1,Potency,[1],inactive
same,Potency,[2],inactive
same,Potency,[5],inactive
same,Potency,[8],inactive
same,Potency,[9],inactive
same,outcome,[10],inactive
same,Potency,[11],21.9 µM (active)
same,Potency,[12],inactive
same,Potency,[19],inactive
same,Potency,[20],inactive
same,outcome,[13],inactive
same,Potency,[14],8.63 µM (active)
same,outcome,[15],inactive
same,outcome,[16],inactive
same,Potency,[17],6.33 µM (active)
same,Potency,[18],inactive
O=C1OC(=O)c2c(Cl)c(Cl)c(Cl)c(Cl)c21,Potency,[2],inactive
OC(Cc1ccccc1Cl)(Cn1[nH]cnc1=S)C1(Cl)CC1 (stereo not drawn),Potency,[1],inactive
same,Potency,[2],inactive
same,Potency,[4],inactive
same,Potency,[5],inactive
same,Potency,[6],inactive
same,Potency,[8],inactive
same,Potency,[9],inactive
same,Potency,[11],inactive
same,Potency,[12],inactive
same,Potency,[19],inactive
same,Potency,[20],inactive
same,outcome,[13],inactive
same,Potency,[14],38.6 µM (active)
same,outcome,[15],inactive
same,outcome,[16],inactive
same,Potency,[18],inactive
OCC(c1ccc(Cl)cc1)c1ccc(Cl)cc1,Potency,[1],49 µM (active)
same,Potency,[4],inactive
same,Potency,[6],43.6 µM (active)
same,Potency,[7],38.9 µM (active)
same,Potency,[8],43.6 µM (active)
same,outcome,[10],inactive
same,Potency,[11],24.5 µM (active)
same,Potency,[12],inactive
same,Potency,[19],49 µM (active)
same,Potency,[20],inactive
same,outcome,[13],inactive
same,Potency,[14],24.3 µM (active)
same,outcome,[15],inactive
same,outcome,[16],inactive
same,Potency,[17],35.6 µM (active)
same,Potency,[18],43.6 µM (active)
c1ccc2c(c1)Sc1ccccc1N2CC1CN2CCC1CC2 (stereo not drawn),Potency,[1],inactive
same,Potency,[3],inactive
same,Potency,[4],inactive
same,Potency,[5],21.3 µM (active)
same,Potency,[6],26.8 µM (active)
same,Potency,[7],23.9 µM (active)
same,Potency,[8],23.9 µM (active)
same,Potency,[9],23.9 µM (active)
same,Potency,[20],inactive
same,outcome,[13],inactive
same,Potency,[14],9.44 µM (active)
same,outcome,[15],inactive
same,outcome,[16],inactive
same,Potency,[17],inactive
same,Potency,[18],5.35 µM (active)
C[C@]12CC[C@@H](O)C[C@@H]1CC[C@@H]1[C@@H]2CC[C@]2(C)C(=O)CC[C@@H]12,Potency,[1],49 µM (active)
same,Potency,[4],inactive
same,Potency,[5],inactive
same,Potency,[6],49 µM (active)
same,Potency,[7],24.5 µM (active)
same,Potency,[8],inactive
same,Potency,[9],inactive
same,outcome,[10],inactive
same,Potency,[11],inactive
same,Potency,[12],34.7 µM (active)
same,Potency,[19],inactive
same,Potency,[20],inactive
same,outcome,[13],inactive
same,Potency,[14],19.3 µM (active)
same,outcome,[16],inactive
same,Potency,[18],inactive
Brc1cc(Br)cc(Br)c1,Potency,[2],inactive
Nc1ccc(Cl)cc1[N+](=O)[O-],Potency,[2],inactive
same,Potency,[3],inactive

# Reference: PubChem BioAssay (Tox21)
